Results filed as inconclusive are left out. Active and inactive are the calls of the source. The calls were made as follows: active = hit-call score of the fitted dose curve at least 0.9, where 1 is the maximum; inconclusive = response in the unintended direction; inactive = score below 0.9.

Test system in one test: not listed separately
Put plainly: TOX21_p53_BLA_p2_viability: Viability Assessment in the Tox21 HCT-116 p53 Agonism Beta-lactamase Assay, Phase 2 (AID 2283591).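 Also: compound exposure lasted 16 h at 37 °C; actives lower the ATP signal meaning cytotoxicity.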 The method, boiled down:
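HCT116 p53-bla cells, 4000/well, dosed after 5 h plating (217-fold dilution of DMSO stocks) and incubated 16 h at 37C. Viability taken as cellular ATP by CellTiter-Glo luminescence after 30 min RT; signal loss marks cytotoxicity.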
As to `Cc1cc(O)c(C(C)(C)C)cc1C(C)(C)C`, the AC50 was 40.6 µM (active).
Same read-out and setting: then `O=C1C=CC(=O)N1c1ccccc1`, with 69.7 µM (active).
`C[C@]12CC[C@H]3C(=CCc4cc(O)ccc43)[C@@H]1CCC2=O`: the call was inactive.

The target in the next test is Cellular tumor antigen p53 (Homo sapiens) (UniProt P04637). The experiment in a line: TOX21_p53_BLA_p2_ratio: Tox21 HCT-116 p53 Agonism Beta-lactamase Assay, Ratio, Phase 2 (AID 2283592). In a few lines: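 Gain-of-signal p53 agonism was scored from the beta-lactamase FRET ratio (460/530 nm, 405 nm excitation) in HCT116 cells treated 16 h at 37C, 5% CO2, with DMSO serving as negative control and baseline.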
Chain of Cellular tumor antigen p53 (Homo sapiens) (P04637 whole entry, looked up): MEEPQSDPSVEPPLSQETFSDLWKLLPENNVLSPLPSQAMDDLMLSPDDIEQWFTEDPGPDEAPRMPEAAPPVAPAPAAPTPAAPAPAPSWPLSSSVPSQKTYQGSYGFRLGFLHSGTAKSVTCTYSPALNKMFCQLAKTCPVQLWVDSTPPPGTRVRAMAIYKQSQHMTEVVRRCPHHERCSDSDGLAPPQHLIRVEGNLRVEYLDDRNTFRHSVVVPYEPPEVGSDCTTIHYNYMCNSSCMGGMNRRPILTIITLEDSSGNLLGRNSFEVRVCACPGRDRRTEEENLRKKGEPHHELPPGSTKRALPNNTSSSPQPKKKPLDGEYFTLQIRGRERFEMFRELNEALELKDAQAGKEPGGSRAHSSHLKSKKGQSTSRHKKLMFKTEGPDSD
For the molecule `Cc1cc(O)c(C(C)(C)C)cc1C(C)(C)C`, the AC50 was 70.8 µM (active).
Still for that read-out and setting: then `O=C1C=CC(=O)N1c1ccccc1`, with 80.4 µM (active).
On to `C[C@]12CC[C@H]3C(=CCc4cc(O)ccc43)[C@@H]1CCC2=O`, for which the outcome was inactive.

Test system in another test: not listed separately
Put plainly: TOX21_p53_BLA_p3_viability: Viability Assessment in the Tox21 HCT-116 p53 Agonism Beta-lactamase Assay, Phase 3 (AID 2283593).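 Also: cells exposed to compound for 16 h before reading.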 In a few lines:
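HCT116 cells, 4000/well, dosed 5 h after plating by pin transfer (217-fold dilution from DMSO stock) and incubated 16 h at 37C, 5% CO2. Viability read as ATP luminescence with CellTiter-Glo after 30 min at room temperature.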
On to `Cc1cc(O)c(C(C)(C)C)cc1C(C)(C)C`, for which the AC50 is 87 µM (active).
On the same count and under the same terms, under `O=C1C=CC(=O)N1c1ccccc1` stands 87.1 µM (active).
As for `C[C@]12CC[C@H]3C(=CCc4cc(O)ccc43)[C@@H]1CCC2=O`, the outcome was inactive.

The target of another test is Cellular tumor antigen p53 (Homo sapiens) (UniProt P04637). The experiment in a line: TOX21_p53_BLA_p3_ratio: Tox21 HCT-116 p53 Agonism Beta-lactamase Assay, Ratio, Phase 3 (AID 2283596). The method, boiled down:
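HCT116 p53-bla cells (4000/well) given compound in DMSO (217-fold dilution) after 5 h, incubated 16 h at 37C. CCF4-AM substrate 2 h at room temperature; 460/530 nm emission ratio, gain fitted against DMSO.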
In the case of `Cc1cc(O)c(C(C)(C)C)cc1C(C)(C)C`, the AC50 is 87.3 µM (active).
Same read-out and setting: under `O=C1C=CC(=O)N1c1ccccc1` stands 86.8 µM (active).
Take `C[C@]12CC[C@H]3C(=CCc4cc(O)ccc43)[C@@H]1CCC2=O`: the result was inactive.

Test system in a further test: not listed separately
The experiment in a line: TOX21_p53_BLA_p4_viability: Viability Assessment in the Tox21 HCT-116 p53 Agonism Beta-lactamase Assay, Phase 4 (AID 2283597).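 Also: hits lower the luminescence signal meaning cytotoxicity.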 In a few lines: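 Following a 16 h exposure at 37C, the treated HCT116 wells were first read for the FRET ratio. They were then lysed with CellTiter-Glo, and ATP luminescence was recorded after 30 min at room temperature.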
Take `Cc1cc(O)c(C(C)(C)C)cc1C(C)(C)C`: the AC50 is 30.9 µM (active).
On the same count and under the same terms, under `O=C1C=CC(=O)N1c1ccccc1` stands 84.5 µM (active); under `C[C@]12CC[C@H]3C(=CCc4cc(O)ccc43)[C@@H]1CCC2=O`, 15.8 µM (active).

For a further test, the target named is Cellular tumor antigen p53 (Homo sapiens) (UniProt P04637). Put plainly: TOX21_p53_BLA_p5_ratio: Tox21 HCT-116 p53 Agonism Beta-lactamase Assay, Ratio, Phase 5 (AID 2283599). In a few lines: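 HCT-116 p53-bla cells (4000/well) plated 5 h, dosed with compound (217-fold DMSO dilution) for 16 h at 37 C; CCF4-AM substrate 2 h at room temperature. Activity is the 460/530 nm emission ratio (405 nm excitation), fitted in gain-of-signal direction versus DMSO.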
As to `Cc1cc(O)c(C(C)(C)C)cc1C(C)(C)C`, the AC50 is 57.2 µM (active).
The same measure, in the same setting: under `O=C1C=CC(=O)N1c1ccccc1` stands 85.3 µM (active).
On to `C[C@]12CC[C@H]3C(=CCc4cc(O)ccc43)[C@@H]1CCC2=O`, for which the outcome was inactive.

Test system in another test: not listed separately
The experiment in a line: TOX21_p53_BLA_p5_viability: Viability Assessment in the Tox21 HCT-116 p53 Agonism Beta-lactamase Assay, Phase 5 (AID 2283600). The method, boiled down: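 After the 460/530 nm beta-lactamase measurement, the wells received an ATP-detection luciferase reagent; signal was read 30 min later at RT. Compound treatment lasted 16 h on cells pre-incubated 5 h post-seeding.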
As to `Cc1cc(O)c(C(C)(C)C)cc1C(C)(C)C`, the AC50 is 34.3 µM (active).
As for `O=C1C=CC(=O)N1c1ccccc1`, the AC50 was 74.9 µM (active).
Turning to `C[C@]12CC[C@H]3C(=CCc4cc(O)ccc43)[C@@H]1CCC2=O`, the molecule was called inactive.

The test system of another test is Thyroperoxidase (TPO), gene 54314. The experiment in a line: CCTE_Simmons_AUR_rTPO: CCTE's Amplex UltraRed Assay for Thyroperoxidase (TPO) Inhibition, Simmons Lab (AID 2283662).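 Also: potency for loss of signal meaning inhibition of peroxidase activity.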 In a few lines:
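Rat thyroid microsomal TPO + 25 uM AUR in 200 mM K phosphate; cpd 5 nM–87.5 uM [final], 8 conc, 0.5% DMSO; 300 uM H2O2 starts rxn; 37C dark 30 min; endpoint FI 544/590 nm; n=3.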
Turning to `CCCCCCCCCc1ccc(OCCO)cc1`, the AC50 was 38.5 µM (active).
Still for that read-out and setting: under `CCCCCCCCCCCCC[N+](C)(C)Cc1ccccc1` stands 25.5 µM (active); under `C[C@]12CC[C@H]3C(=CCc4cc(O)ccc43)[C@@H]1CCC2=O`, 13.9 µM (active).

Test system in another test: not listed separately
Put plainly: CCTE_Simmons_CellTiterGLO_HEK293T: Viability Assessment in CCTE's Assays for Thyroperoxidase (TPO) Inhibition, Simmons Lab (AID 2283665).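 Also: cells exposed to compound for 24 h before readout; actives reduce ATP signal below DMSO vehicle meaning cytotoxicity.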 The method, boiled down:
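HEK293T, 10 000 cells/well, DMEM + 1% FBS; 8-pt titration 5 nM–87.5 uM [final], 0.5% DMSO; 24 hr, 37C, 5% CO2; CellTiter-Glo luminescence; n=3 biological replicates.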
In the case of `CCCCCCCCCc1ccc(OCCO)cc1`, the AC50 is 79.6 µM (active).
The same measure, in the same setting: then `CCCCCCCCCCCCC[N+](C)(C)Cc1ccccc1`, with 9.42 µM (active).
Same read-out and setting: then `C[C@]12CC[C@H]3C(=CCc4cc(O)ccc43)[C@@H]1CCC2=O`, with 87.7 µM (active).

For a further test, the target named is Luciferin 4-monooxygenase (Photinus pyralis) (UniProt P08659). Put plainly: CCTE_Simmons_QuantiLum_inhib_2: CCTE's Firefly Luciferase Inhibition Assay, Simmons Lab (AID 2283767).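 As to AC50: potency for inhibitors that lower luciferase luminescence relative to DMSO.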 The method, boiled down: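 Luminescence loss relative to DMSO vehicle defines inhibition; detection reagent containing 150 uM D-luciferin and 147 uM dATP (final, pH 7.8) is injected immediately before each read. Enzyme is preincubated with an 8-point titration (5 nM–87.5 uM final) for 30 min at 37C.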
Chain of Luciferin 4-monooxygenase (Photinus pyralis) (P08659 whole entry, looked up): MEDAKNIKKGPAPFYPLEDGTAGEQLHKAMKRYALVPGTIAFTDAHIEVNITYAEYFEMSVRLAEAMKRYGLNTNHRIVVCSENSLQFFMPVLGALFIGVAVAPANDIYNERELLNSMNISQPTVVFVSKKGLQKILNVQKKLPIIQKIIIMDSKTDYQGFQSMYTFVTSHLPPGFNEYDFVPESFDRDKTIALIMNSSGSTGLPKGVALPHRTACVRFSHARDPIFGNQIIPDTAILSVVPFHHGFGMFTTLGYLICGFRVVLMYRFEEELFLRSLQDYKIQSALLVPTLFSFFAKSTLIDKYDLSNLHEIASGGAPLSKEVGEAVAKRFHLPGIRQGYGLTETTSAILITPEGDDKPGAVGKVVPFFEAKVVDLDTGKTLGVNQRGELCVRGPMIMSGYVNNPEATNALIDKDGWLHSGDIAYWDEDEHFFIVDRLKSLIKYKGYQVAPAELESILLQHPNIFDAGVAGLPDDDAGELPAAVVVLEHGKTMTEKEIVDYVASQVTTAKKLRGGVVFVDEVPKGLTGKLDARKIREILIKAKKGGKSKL
On to `CCCCCCCCCc1ccc(OCCO)cc1`, for which the call was inactive.
Regarding `CCCCCCCCCCCCC[N+](C)(C)Cc1ccccc1`, the result was inactive.
For the molecule `C[C@]12CC[C@H]3C(=CCc4cc(O)ccc43)[C@@H]1CCC2=O`, the AC50 was 47 µM (active).

Values taken from PubChem BioAssay (EPA / NIEHS).
